Reference: PubChem BioAssay (NCATS)
Records with an inconclusive call do not appear. Calls of active or inactive are those of the source. Calls follow the shape of the dose curve; as a rule, active = well fitted activation curve with a large enough effect; inconclusive = small, poorly fitted or top-dose-only effect; inactive = flat fitted curve, though single readings scatter.

Assay: Primary redox qHTS assay for identification of artifact compounds. (AID 1845223);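 also: 0% = DMSO and 100% = reference compound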
Details: Amplex Red/HRP redox cycling with DTT, fluorescence; series mostly up to 53.8 µM; redox activity (% of DA3003): at the top concentration
How it was run: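 Redox-cycling detection via DTT (250 uM final) oxidation coupled to Amplex Red (25 uM)/HRP (250 mU/mL) in HBSS. 15 min preincubation plus 30 min after DTT, room temperature. Ex/Em 525/598 nm; 4-parameter Hill fit against DMSO and 10 uM DA3003.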

Compound	redox activity (% of DA3003)
COc1cc(C[C@H]2C(=O)OC[C@@H]2Cc2ccc(OC)c(OC)c2)ccc1O	-4.21% (inactive)
CCC[C@H](N[C@H]1CCc2cc(F)cc(F)c2C1)C(=O)Nc1cn(C(C)(C)CNCC(C)(C)C)cn1	6.61% (inactive)
CCCc1ccc(OCC(=O)N(Cc2nc(-c3cccnc3)no2)C(C)C)cc1	-3.24% (inactive)
CCCCCCCOc1cc2c(cc1/C(C)=C/c1ccc(C(=O)O)cc1)C(C)(C)CCS2(=O)=O	14% (inactive)
NS(=O)(=O)c1ccc(NC(=O)Nc2ccc(F)cc2)cc1	-1.69% (inactive)
COc1cccc(N2CCN(C3=Nc4c(F)cccc4[C@H](CC(=O)O)N3c3cc(C(F)(F)F)ccc3OC)CC2)c1	8.74% (inactive)
COc1cc2c(cc1-c1c(C)noc1C)ncc1[nH]c(=O)n(C(C)c3ccccn3)c12 (stereo unspecified)	11.3% (inactive)
CCC(CC)C(c1ccc(Nc2nc3ccccc3s2)cc1)n1cncn1 (stereo unspecified)	-5.17% (inactive)
COC1CCN(C(=O)c2cc(Cc3n[nH]c(=O)c4ccccc34)ccc2F)CC1	-0.635% (inactive)
Cc1cnc(-c2ccccc2C(C)C)nc1NCc1ccc(-n2ccnn2)cc1	-3.64% (inactive)
COc1ccc(NC(=O)c2ccc(C(=N)N(C)C)cc2)c(C(=O)Nc2ccc(Cl)cn2)c1	-0.437% (inactive)
Fc1ccc(N2CCCCC2)c(NC(=S)c2ccncc2)c1	12% (inactive)
c1cc(NC2CCNCC2)nc(-c2cnc3ccccn23)c1	-1.16% (inactive)
Cn1cc(-c2ccc(S(=O)(=O)n3ccc(/C=C/C(=O)Nc4ccccc4N)c3)cc2)cn1	1.32% (inactive)
Cc1cn(CCN2CCN(c3ccccc3-c3cc(C#N)cc(C(=O)NCCCN4CCCC4)c3)CC2)c2ccccc12	5.62% (inactive)
Cc1cc2ncc(C(=O)NCC(C)(C)NCC(=O)N3CCC[C@H]3C#N)cn2n1	19.7% (inactive)

Compound	redox activity (% of DA3003)
Cc1cc(N2CCOCC2)ccc1Nc1nc(NC2CCCCC2)c2[nH]cnc2n1	3.51% (inactive)
COc1ccc(N(C(=O)Nc2c(C)cccc2C)c2cc(Nc3ccc(N4CCN(C)CC4)cc3)ncn2)c(OC)c1	18.3% (inactive)
N#C/C(=C1\Nc2ccccc2S1)c1ccnc(NCCc2cccnc2)n1	-3.67% (inactive)
O=C(Nc1cc(C(F)(F)F)ccc1N1CCCCC1)c1ccncc1	5.77% (inactive)
O=C(NCC1(c2nc(-c3ccccc3)cs2)CCOCC1)c1cccc(-c2noc(C(F)(F)F)n2)c1	12.9% (inactive)
Cc1ccc(CNc2ncnc3ccc(-c4ccc(CO)o4)cc23)o1	-11.2% (inactive)
CCCCCc1ccc(/C=C/C(=O)Nc2cc(Cl)ccc2C(=O)O)cc1	2.33% (inactive)
CC(C)(CNC(=O)c1cccc(-c2noc(C(F)(F)F)n2)c1)c1coc(-c2ccccc2)n1	1.62% (inactive)
C=CC(=O)Nc1ccc(CN2C(=O)N(c3cc(OC)cc(OC)c3)Cc3cnc(Nc4ccc(N5CCN(C)CC5)cc4)nc32)cc1	3.92% (inactive)
CC(C)CCNC(=O)[C@H](CC(C)C)NC(=O)[C@H]1O[C@@H]1C(=O)O	-2.38% (inactive)
Cc1ccc(C)c(-c2cc(C(F)(F)F)nn2-c2ccc(S(N)(=O)=O)cc2)c1	0.151% (inactive)
O=c1[nH]c([C@@H]2CCCN2)nc2c1oc1ccc(Cl)cc12	-1.46% (inactive)
O=C(NC[C@H]1CN(c2ccc(N3CCOCC3=O)cc2)C(=O)O1)c1ccc(Cl)s1	-2.82% (inactive)
COc1ccc2nc3n[nH]c(C)c3c(NCCOCCO)c2c1	-4.83% (inactive)
CCCN1CCC=C(c2cc(-c3ccc(C)cc3)no2)C1	19.4% (inactive)
